G9a inh: qHTS Assay for Inhibitors of Histone Lysine Methyltransferase G9a | G9a H3K9 monomethylation, AlphaScreen, 2 h | Potency, µM (top dose mostly 102 µM), actives largely listed as inhibitors | actives 8.8% (n = 350,000) | AID 504332, 2011; note: nearly all actives have a fitted effect of over 75% in size
Target sequence (Q96KQ7 913-1193 limits assumed): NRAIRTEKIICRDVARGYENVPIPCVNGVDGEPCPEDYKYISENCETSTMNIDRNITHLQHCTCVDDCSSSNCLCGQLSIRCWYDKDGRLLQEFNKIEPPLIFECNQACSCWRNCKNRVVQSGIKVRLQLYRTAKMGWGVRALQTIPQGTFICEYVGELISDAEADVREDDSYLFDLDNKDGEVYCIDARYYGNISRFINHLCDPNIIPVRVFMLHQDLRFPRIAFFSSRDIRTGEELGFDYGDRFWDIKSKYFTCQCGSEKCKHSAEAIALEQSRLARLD
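Methyltransferase reactions run at room temperature for 2 h (20 nM enzyme, 500 nM biotin-H3K9 peptide, 20 uM SAM) after a 15 min compound preincubation; product detected by AlphaScreen beads and anti-H3K9me1 antibody.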
JMJD2A Tudor: qHTS Assay for Inhibitors of JMJD2A-Tudor Domain; Lysine-specific demethylase 4A (Homo sapiens), O75164; AlphaScreen JMJD2A-Tudor / H3K4me3 peptide binding; Potency, µM (titrated, usually from 114 µM), usual class: inhibitors; actives 4.4% (n = 390,000); AID 504339, 2011; note: nearly all actives have a fitted effect of over 50% in size
BAZ2B inh: qHTS Assay for Inhibitors of BAZ2B; Potency, µM (top dose mostly 114 µM), hits mostly inhibitors; AlphaScreen BAZ2B-H3K14Ac peptide displacement; actives 4.4% (n = 360,000); AID 504333, 2011; note: nearly all actives have a fitted effect of over 60% in size
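AlphaScreen luminescence quantifies BAZ2B engagement of H3K14Ac peptide; the protein and biotinylated peptide are both at 50 nM final, buffer PBS pH 7.4 with 0.01% Tween-20, all steps at room temperature.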
CtBP-E1A inh: qHTS Assay for Inhibitors of the CtBP/E1A Interaction; AlphaScreen GST-E1A/His-CtBP binding, 1536-well; active compounds read low; activity change, % (concentration not given with the values); actives 0.49% (n = 340,000); in the data active = activity change below about -65%; inconclusive = mostly about -30% to -63%
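In 5 uL wells, 23 nL compound meets equimolar GST-E1A and His-CtBP (5X stock 125 nM each) for 2 h, 37 °C. Beads (5X, 50 ug/mL) then 1 h, 37 °C, dark.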
Six1-Eya2 inh: qHTS Assay for Inhibitors of the Six1/Eya2 Interaction; actives 0.56% (n = 360,000); AlphaScreen GST-Six1/His-Eya2 binding, biochemical; active compounds read low; activity change, % (no concentration beside the values); in the data active = activity change below about -65%; inconclusive = mostly about -30% to -63%
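Homogeneous AlphaScreen proximity assay pairing GST-Six1 with His-tagged Eya2 (added as 5X mix: 250 nM and 500 nM) in 50 mM Tris pH 8.0, 300 mM NaCl, 1 mM TCEP. Glutathione donor and nickel acceptor beads; 1 h, 37 °C, dark.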
HP1b binding inh: HTS for Inhibitors of HP1-beta Chromodomain Interactions with Methylated Histone Tails; AlphaScreen HP1-beta / biotin-H3K9me3 peptide binding; Potency, µM (series often up to 114 µM), usual class: inhibitors; actives 0.56% (n = 390,000); AID 540317, 2011; Chromobox protein homolog 1 (Homo sapiens), P83916; note: nearly all actives have a fitted effect of over 70% in size
Target sequence (P83916 whole entry, looked up): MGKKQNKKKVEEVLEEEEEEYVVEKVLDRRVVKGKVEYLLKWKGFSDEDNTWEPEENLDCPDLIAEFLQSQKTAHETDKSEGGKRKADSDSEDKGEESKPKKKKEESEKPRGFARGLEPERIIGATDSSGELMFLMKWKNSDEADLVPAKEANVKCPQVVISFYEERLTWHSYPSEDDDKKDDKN
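AlphaScreen: HP1-beta (50 nM) preformed 30 min with biotin-H3(1-18)K9me3 peptide (50 nM) in PBS pH 7.4, 0.01% Tween-20. Compound added for 30 min at RT, then streptavidin donor/nickel chelate acceptor beads (10 ug/mL) for 30 min.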
12-hLO 8HQ R1: Cuvette-Based Assay for Inhibitors of 12-hLO (12-human lipoxygenase): 8HQ Series - Round 1; purified 12-hLO, cuvette UV 234 nm product formation; shares compounds with BAZ2B inh; actives 60% (n = 35); AID 2163, 2009; Potency, µM, actives largely listed as inhibitors;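 active = compounds that slowed 12-hLO product formation enough to yield a measured IC50 potency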
KDM4E inh: Inhibitors of Human Jumonji Domain Containing 2E (JMJD2E): 8HQs - Round 1; Potency, µM (titrated, usually from 57 µM), usual class: inhibitors; AID 493212, 2011; JMJD2E demethylase, FDH-coupled NADH fluorescence (FDH is formaldehyde dehydrogenase); shares compounds with BAZ2B inh; actives 89% (n = 130)
ME-1 growth: qHTS Assay for Compounds Blocking the Interaction Between CBF-beta and RUNX1 for the Treatment of Acute Myeloid Leukemia: ME-1 cellular proliferation; shares compounds with BAZ2B inh; ME-1 cell proliferation, ATP luminescence, 48 h; Potency, µM (titrated, usually from 56.1 µM), hits mostly inhibitors; actives 20% (n = 140); AID 504370, 2011
A number is an active result; n = inactive; u = inconclusive; x = no result given; [ ] = another dose, or the depositor's remark. This is a sample that favours compounds with a hit; in the whole collection about 10% have one here. Unless noted, calls come from the whole dose curve; as a rule, active = well fitted curve in the direction sought with a large enough effect; inconclusive = small, poorly fitted or top-dose-only effect, or another doubt; inactive = no such curve, though single readings can be large; an effect the other way counts as inactive or inconclusive.

SMILES	G9a inh	JMJD2A Tudor	BAZ2B inh	CtBP-E1A inh	Six1-Eya2 inh	HP1b binding inh	ME-1 growth	others
Cn1c(=O)c2c(nc(NCC3CCCO3)n2Cc2cccc(Br)c2)n(C)c1=O (stereo not given)	n[12.7 µM]	n	n	n	n	n	x
O=C1C(CCC(O)c2ccc(F)cc2)C(c2ccc(O)cc2)N1c1ccc(F)cc1 (stereo not given)	n[2.33 µM]	x	x	x	x	x	n
O=C(OCC1OC(OC(=O)c2cc(O)c(O)c(OC(=O)c3cc(O)c(O)c(O)c3)c2)[C@@H](OC(=O)c2cc(O)c(O)c(OC(=O)c3cc(O)c(O)c(O)c3)c2)C(OC(=O)c2cc(O)c(O)c(OC(=O)c3cc(O)c(O)c(O)c3)c2)C1OC(=O)c1cc(O)c(O)c(OC(=O)c2cc(O)c(O)c(O)c2)c1)c1cc(O)c(O)c(OC(=O)c2cc(O)c(O)c(O)c2)c1 (stereo not given in full)	u	x	x	x	x	x	22.4µM
Cc1ccc(-c2nc3ccccc3o2)cc1NC(=O)c1cccc2c(Cl)cccc12	n	n	n	x	x	n	x
Oc1ccc(/C=N/NC(=S)Nc2cccnc2)c(O)c1O	n	3.55µM	2.24µM	-93.4	-89.4	5.01µM	u
COc1cc(NC(=O)Cn2c(-c3ccccc3)cc(C(C)=O)c2C)cc(OC)c1	n	n	n	x	x	n	x
Nc1ccn([C@@H]2O[C@H](CO)[C@@H](O)[C@@H]2O)c(=O)n1	n	n	u	n	n	n	0.282µM
CC(=O)N1CCc2cc(CNC(=O)Cc3ccc(F)cc3)ccc21	n	n	n	x	x	n	x
O=c1[nH]cc(I)cc1I	n	n	n	x	n	n	n
COc1cccc(C(=O)NCCS(=O)(=O)N2CCCCCC2)c1	u	n	n	n	n	n	x
Nc1ccc(N)c(C(=O)O)c1	7.94µM	3.55µM	3.98µM	u	-81.7	3.16µM	n
Cc1cc(C(=O)NC2Cc3ccccc3C2)c(C)o1	x	n	n	x	n	n	n
COc1ccc(NC(=O)C(OC(=O)CNC(=O)c2ccccc2)c2ccccc2)cc1F (stereo not given)	x	n	x	x	x	x	x
Cc1cc(C(=O)CSc2cccc[n+]2[O-])c(C)n1-c1ccccc1	u	n	u	n	n	n	x
O=C(NN1C(=O)CSC1=S)C(=O)NN1C(=O)CSC1=S	u	31.6µM	u	u	u	n	n
Cn1c(=O)n(C)c2cc(NC(=O)CSc3ccccc3)ccc21	x	n	n	n	n	n	x
CN(C)CCc1c[nH]c2ccc(CC3COC(=O)N3)cc12 (stereo not given)	n[2.33 µM]	x	x	x	x	x	n
COc1ccc(C2Sc3ccccc3N(CCN(C)C)C(=O)C2OC(C)=O)cc1 (stereo not given)	n[2.33 µM]	x	x	x	x	x	n
CCOC(=O)[C@H](CCc1ccccc1)N[C@@H](C)C(=O)N1[C@H](C(=O)O)C[C@H]2CCCC[C@@H]21	n	x	x	x	x	x	n
CC(=O)NC(c1cc(F)c2cccnc2c1O)C1CC1 (stereo not given)	u	79.4µM	50.1µM	x	x	n	x	12-hLO 8HQ R1=n;KDM4E inh=28.9µM
Cc1nc2ccccc2c2oc(C(=O)N3CCN(C4CCCCC4)CC3)cc12	n	n	n	n	n	n	x
CC(C)CC(=O)Nc1ccc(Oc2ccc(NC(=O)CC(C)C)cc2)cc1	n	n	n	n	n	n	x
Oc1ccc(/C=N/NC(=S)Nc2cccnc2)c(O)c1	25.1µM	39.8µM	2.82µM	-81.6	-89.9	n	14.1µM
CCC(=O)NC(c1cc(Cl)c2cccnc2c1O)C(C)C (stereo not given)	n[12.7 µM]	u	79.4µM	x	x	n	x	12-hLO 8HQ R1=1.2µM;KDM4E inh=20.4µM
Cc1oc(-c2ccccc2F)nc1CS(=O)(=O)CC(=O)NCc1ccccc1Cl	x	n	n	n	n	n	x
SMILES	G9a inh	JMJD2A Tudor	BAZ2B inh	CtBP-E1A inh	Six1-Eya2 inh	HP1b binding inh	ME-1 growth	others
Cc1c(Cl)cccc1NC(=S)N(CCN(C)C)C(C)c1ccccn1 (stereo not given)	n	n	50.1µM	u	u	n	n
Cc1ccccc1NC(=S)N(CCN(C)C)C(C)c1ccccn1 (stereo not given)	n	n	u	-71.9	-65.1	n	n
COc1ccc(Nc2c(-c3ccc(OC)cc3)nc3cnccn23)cc1	u	u	u	x	n	n	x
CCS(=O)(=O)C1=NSC2=NC(=O)/C(=C\c3ccc(OC(=O)c4ccco4)c(OC)c3)C(=N)N21	u	n	n	n	n	n	x
COc1cc(/C=N/NC(=O)c2cncc(Br)c2)cc([N+](=O)[O-])c1O	u	n[11.4 µM]	8.91µM	-96.0	-91.3	n	35.5µM
Nc1ccccc1OC1=NS(=O)(=O)c2ccccc21	x	n	x	x	x	x	x
COc1cc(C2c3cc4c(cc3C(OC3OC5COC(C)O[C@@H]5C(O)C3O)C3COC(=O)C23)OCO4)cc(OC)c1O (stereo not given in full)	n[2.33 µM]	x	x	x	x	x	0.794µM
CCc1ccc2oc(C(=O)Nc3nc(-c4ccccc4)ns3)c(C)c2c1	n	n	n	x	x	n	x
CO/N=C/C(C#N)=C/c1cc(C(=O)c2ccccc2)cn1C	n	n	n	n	n	n	x
Nc1nc(-c2ccccc2)c(N=Nc2ccc(Cl)cc2)s1	2µM	u	u	u	n	u	n
O=S(=O)(c1ccc2nc(-c3ccco3)c(-c3ccco3)nc2c1)N1CCOCC1	2µM	79.4µM	50.1µM	n	u	n	n
Fc1ccc([C@H]2CCNCC2COc2ccc3c(c2)OCO3)cc1 (stereo not given in full)	n[2.33 µM]	x	x	x	x	x	n
